Only some compounds are listed: those with a hit (about 3.9% of all), similar ones and a draw of the others.
CASP6 VEID inh: human caspase-6 inhibitors, primary screen, biochemical, VEID-R110 fluorescence, single point, set 2; P55212; inhibition, % at 12.5 µM; actives 0.53% (n = 350,000); purified caspase-6, Z-VEID-R110 cleavage fluorescence; AID 686996, 2013;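 active means mean inhibition across replicates at least about 35%, with every replicate also reaching that limit, limit read from the data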
Target sequence (P55212 24-179 limits assumed): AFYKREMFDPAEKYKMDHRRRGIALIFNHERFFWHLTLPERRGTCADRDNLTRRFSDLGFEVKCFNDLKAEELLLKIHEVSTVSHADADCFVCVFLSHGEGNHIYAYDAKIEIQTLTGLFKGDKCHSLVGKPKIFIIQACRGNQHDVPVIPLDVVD
Target sequence (P55212 194-293 limits assumed): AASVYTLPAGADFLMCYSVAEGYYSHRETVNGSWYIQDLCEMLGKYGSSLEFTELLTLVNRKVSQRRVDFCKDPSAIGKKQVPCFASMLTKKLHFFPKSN
N-glyco inh: increase of ERlucT glycosylation luciferase signal, primary screen, N-linked glycosylation inhibitor project, D54 ERlucT cells, luminescence, set 2. D54 ERlucT glycosylation luciferase reporter, 24 h; percent of 100 nM tunicamycin response. reporter increase, % at 12.5 µM. actives 0.23% (n = 360,000). AID 588692, 2011;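 active means mean luciferase reporter signal, scaled so untreated is 0 and the glycosylation-blocking control 100, at or above a set limit in every replicate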;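 further: luciferase carries N-glycosylation sites so blocking glycosylation raises the light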
SUMO Mot1 rescue: yeast Mot1-301 growth rescue at high temperature, primary screen, SUMOylation pathway inhibitor project, S. cerevisiae, ATP luminescence, 38.5C | S. cerevisiae Mot1-301 growth rescue; percent above DMSO median, 100 means doubled | actives 1% (n = 320,000) | growth rescue, % at 18.8 µM;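 active means every valid replicate shows activation above 250% relative to neutral control wells; inactive means the rest, any valid replicate at or below 250%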
ALR H2O2 inh: inhibitors of human ALR sulfhydryl oxidase, primary screen, biochemical, H2O2 detection, HRP-luminol luminescence, single point; FAD-linked sulfhydryl oxidase ALR (Homo sapiens), P55789; purified ALR, DTT oxidation; inhibition, % (no concentration beside the values); actives 3.8% (n = 290,000); AID 485317, 2010;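 active means mean replicate inhibition above about 79%, with every replicate also reaching it, limit read from the data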
Target sequence (P55789 whole entry, looked up): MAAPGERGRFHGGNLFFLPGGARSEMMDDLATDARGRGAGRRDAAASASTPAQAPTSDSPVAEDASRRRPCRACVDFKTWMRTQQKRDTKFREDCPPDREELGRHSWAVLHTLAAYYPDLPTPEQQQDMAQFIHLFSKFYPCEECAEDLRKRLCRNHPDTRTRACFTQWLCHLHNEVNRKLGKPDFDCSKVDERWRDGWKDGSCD
CDK5 p35 inh: inhibitors of human CDK5/p35 kinase, primary screen, biochemical, single concentration; inhibition, % at 10 µM; Cyclin-dependent kinase 5 (Homo sapiens) + Cyclin-dependent kinase 5 activator 1 (Homo …; Recombinant CDK5/p35, ADP-Glo luminescence, 60 min; AID 488839, 2010; actives 0.01% (n = 330,000);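 active means highest replicate inhibition of at least 50% and at least 75% of replicates reaching 50%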
NSD2 HMT inh: NSD2 histone methyltransferase inhibitors, primary screen, biochemical, AlphaScreen, single concentration, set 2; Histone-lysine N-methyltransferase NSD2 (Homo sapiens), O96028; NSD2 peptide methylation, 120 min; inhibition, % at 12.5 µM; actives 0.54% (n = 310,000); AID 743445, 2014; in the data active means inhibition above about 50%
Numbers stand for hits.

`CC(C)n1cnc2c(Nc3ccc(F)c(Cl)c3)nc(NCCO)nc21` gave CASP6 VEID inh inactive, N-glyco inh inactive, SUMO Mot1 rescue inactive, ALR H2O2 inh inactive and CDK5 p35 inh 61.
For CS(=O)(=O)Cc1nc2ccccc2oc1=O the results were N-glyco inh inactive, SUMO Mot1 rescue inactive, ALR H2O2 inh 99, CDK5 p35 inh inactive and NSD2 HMT inh inactive.
Screening O=C1NC2=C(C(=O)CCC2)C(c2cccc([N+](=O)[O-])c2)N1 (configuration not stated) returned CASP6 VEID inh 38.5, N-glyco inh inactive, CDK5 p35 inh inactive and NSD2 HMT inh inactive.
For CC(C)N(C[C@H]1N[C@H](CO)[C@@H]1c1ccc(C2=CCCC2)cc1)C(=O)CN(C)C the results were CASP6 VEID inh inactive.
Screening NCC[C@@H]1CC[C@H](NC(=O)c2ccccc2F)[C@H](CO)O1 returned CASP6 VEID inh inactive.
For CCOC(=O)/C=C/C(=O)OCC(=O)Nc1ccc(C)cc1 the results were CASP6 VEID inh inactive, N-glyco inh inactive, SUMO Mot1 rescue inactive, ALR H2O2 inh inactive, CDK5 p35 inh inactive and NSD2 HMT inh inactive.
CO[C@@H]1CN(C)C(=O)c2ccc(NC(=O)c3cnccn3)cc2OC[C@@H](C)N(C(C)=O)C[C@@H]1C was read as CASP6 VEID inh inactive.
CCN(CC)c1ccc(NC(=O)c2ccc(Br)o2)c(C)c1 was read as N-glyco inh inactive, SUMO Mot1 rescue inactive, ALR H2O2 inh 99, CDK5 p35 inh inactive and NSD2 HMT inh inactive.
Nc1cc(C(=O)O)c(N)c2c1C(=O)c1ccccc1C2=O was read as N-glyco inh inactive, SUMO Mot1 rescue inactive, ALR H2O2 inh 99 and CDK5 p35 inh inactive.
COc1ccc(NS(=O)(=O)c2cc3c(cc2C)N(C)CCO3)c(OC)c1 was read as CASP6 VEID inh inactive, N-glyco inh inactive, SUMO Mot1 rescue inactive, ALR H2O2 inh inactive and CDK5 p35 inh inactive.
Screening Nc1nc(-c2ccc(Oc3ccccc3)cc2)cs1 returned CASP6 VEID inh inactive, N-glyco inh inactive, SUMO Mot1 rescue inactive, ALR H2O2 inh 99, CDK5 p35 inh inactive and NSD2 HMT inh inactive.
CSc1ccccc1OCc1cc(C(=O)N2CCc3c(Cl)cccc3C2)no1 was read as CASP6 VEID inh 64.3, N-glyco inh inactive, SUMO Mot1 rescue inactive, ALR H2O2 inh inactive and NSD2 HMT inh inactive.
For C=CCNc1nc(C(=O)OCC(=O)Nc2ccc(S(N)(=O)=O)cc2)cs1 the results were CASP6 VEID inh inactive, N-glyco inh inactive, SUMO Mot1 rescue inactive, ALR H2O2 inh 98, CDK5 p35 inh inactive and NSD2 HMT inh inactive.
Screening COc1ccc(C(=S)N2CCN(c3ccccc3Cl)CC2)cc1OC returned CASP6 VEID inh inactive, N-glyco inh inactive, SUMO Mot1 rescue inactive, ALR H2O2 inh inactive, CDK5 p35 inh inactive and NSD2 HMT inh inactive.
Oc1ccc(C=Nc2ccccc2-c2nc3ccccc3[nH]2)c(O)c1 was read as CASP6 VEID inh inactive, N-glyco inh inactive, SUMO Mot1 rescue inactive, ALR H2O2 inh 82, CDK5 p35 inh inactive and NSD2 HMT inh inactive.
Screening Cc1c(C(=O)c2ccc(N(C)C)cc2)c2ccccn2c1CCC#N returned CASP6 VEID inh inactive, N-glyco inh inactive, SUMO Mot1 rescue inactive, ALR H2O2 inh 98, CDK5 p35 inh inactive and NSD2 HMT inh inactive.
CS(=O)c1ccccc1O (configuration not stated) was read as CASP6 VEID inh inactive, N-glyco inh inactive, SUMO Mot1 rescue inactive, ALR H2O2 inh inactive, CDK5 p35 inh inactive and NSD2 HMT inh inactive.
C[C@H]1CN([C@@H](C)CO)C(=O)c2cccc(NS(=O)(=O)c3ccc(F)cc3)c2O[C@H]1CN(C)Cc1ccncc1 was read as CASP6 VEID inh inactive.
CC(=O)CSc1ncnc2nc[nH]c12 was read as N-glyco inh inactive, SUMO Mot1 rescue inactive, ALR H2O2 inh inactive, CDK5 p35 inh inactive and NSD2 HMT inh inactive.
COc1ccc(S(=O)(=O)NCc2cccnc2)cc1C(=O)NC1CCCCC1 was read as CASP6 VEID inh inactive, N-glyco inh inactive, SUMO Mot1 rescue inactive, ALR H2O2 inh inactive, CDK5 p35 inh inactive and NSD2 HMT inh inactive.
For O=c1[nH]c(=O)n([C@H]2C[C@H](O)[C@@H](CO)O2)cc1F the results were CASP6 VEID inh inactive, N-glyco inh inactive, SUMO Mot1 rescue inactive, ALR H2O2 inh inactive and CDK5 p35 inh inactive.
For Cc1nc2ccc(S(=O)(=O)NC(C(=O)Nc3nccs3)C(C)C)cc2s1 (configuration not stated) the results were CASP6 VEID inh inactive, N-glyco inh inactive, SUMO Mot1 rescue inactive, ALR H2O2 inh 91.8 and CDK5 p35 inh inactive.
For COCCCNC(=O)CSc1c2c(nc3ccc(Cl)cc13)CCCC2 the results were CASP6 VEID inh inactive, N-glyco inh inactive, SUMO Mot1 rescue inactive, ALR H2O2 inh 99, CDK5 p35 inh inactive and NSD2 HMT inh inactive.
`COc1ccc(-c2cc3nnc(-c4ccccc4)nc3s2)cc1` gave N-glyco inh inactive, SUMO Mot1 rescue inactive, ALR H2O2 inh 94, CDK5 p35 inh inactive and NSD2 HMT inh inactive.
`CC(=O)N(C)C[C@@H]1Oc2cc(C#CC(C)C)ccc2S(=O)(=O)N([C@@H](C)CO)C[C@H]1C` gave CASP6 VEID inh inactive.
For Cc1cc(-c2c(C)[nH]n(-c3ccccc3)c2=O)n[nH]1 the results were CASP6 VEID inh inactive, N-glyco inh inactive, SUMO Mot1 rescue inactive, ALR H2O2 inh 81, CDK5 p35 inh inactive and NSD2 HMT inh inactive.
`O=c1[nH]c(=S)[nH]c2sccc12` gave CASP6 VEID inh inactive, N-glyco inh inactive, SUMO Mot1 rescue inactive, ALR H2O2 inh 97.3, CDK5 p35 inh inactive and NSD2 HMT inh inactive.
For O=C(C[C@H]1C[C@@H]2c3cc(NC(=O)Nc4ccc(C(F)(F)F)cc4)ccc3O[C@@H]2[C@H](CO)O1)NCc1cc(F)ccc1F the results were CASP6 VEID inh inactive.
For O=C(N/N=C/c1coc2ccccc2c1=O)c1ccccc1 the results were CASP6 VEID inh inactive, N-glyco inh inactive, SUMO Mot1 rescue inactive, CDK5 p35 inh inactive and NSD2 HMT inh inactive.
Screening O=C(CN1C(=O)NC2(CCCCC2)C1=O)Nc1ccc(N2CCCCC2)cc1 returned CASP6 VEID inh inactive, N-glyco inh inactive, SUMO Mot1 rescue inactive, ALR H2O2 inh 93, CDK5 p35 inh inactive and NSD2 HMT inh inactive.
Clc1ccc(/C=N\Nc2ccccc2)cc1 was read as CASP6 VEID inh inactive, N-glyco inh inactive, SUMO Mot1 rescue inactive, ALR H2O2 inh 98.6, CDK5 p35 inh inactive and NSD2 HMT inh inactive.
Screening N#CC1=C(SCC(N)=O)NC(=O)CC1c1cccc2ccccc12 (configuration not stated) returned CASP6 VEID inh inactive, N-glyco inh inactive, CDK5 p35 inh inactive and NSD2 HMT inh inactive.
Screening Nc1ccccc1Nc1c(F)c(F)nc(F)c1Cl returned CASP6 VEID inh inactive, N-glyco inh inactive, SUMO Mot1 rescue inactive, ALR H2O2 inh 98.0, CDK5 p35 inh inactive and NSD2 HMT inh inactive.

Source: PubChem (Broad Institute)
